Compound activity deposited in PubChem BioAssay by several laboratories.
Compounds with a hit are over-represented: about 1.2% of the library has one in this group of screens.
NALP1 inh = blocks the NALP1 inflammasome reconstituted in yeast; S. cerevisiae NALP1/ASC/caspase-1 growth, X-gal OD620, 72 h; inhibition, % at 10 µM; actives 0.61% (n = 280,000); in the data active = inhibition mostly above about 24%, no sharp cut-off; inactive = mostly below about 32%
APOBEC3G inh = blocks human APOBEC3G single-stranded DNA deamination; Q9HC16; recombinant A3G, ssDNA deamination FAM/TAMRA fluorescence; actives 0.28% (n = 330,000); inhibition, % at 20 µM;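 active = inhibition of at least 40% at 20 µM, with no more than 30% in the related APOBEC3A deaminase screen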;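 note: plate controls were DMSO wells with A3G for no effect and wells lacking A3G enzyme for full effect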
Target sequence (Q9HC16 whole entry, looked up): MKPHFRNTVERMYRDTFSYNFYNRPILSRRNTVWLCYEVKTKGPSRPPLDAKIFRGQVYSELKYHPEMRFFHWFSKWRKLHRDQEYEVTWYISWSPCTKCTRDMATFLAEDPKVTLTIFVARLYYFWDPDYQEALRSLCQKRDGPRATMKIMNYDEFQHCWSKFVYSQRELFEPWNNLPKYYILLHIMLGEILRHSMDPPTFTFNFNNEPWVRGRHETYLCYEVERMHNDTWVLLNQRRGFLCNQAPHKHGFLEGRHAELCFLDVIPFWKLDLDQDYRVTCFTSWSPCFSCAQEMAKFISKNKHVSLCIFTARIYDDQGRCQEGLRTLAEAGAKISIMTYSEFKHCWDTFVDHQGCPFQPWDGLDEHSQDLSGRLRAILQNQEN
PolyA inh = yeast polyadenylation inhibition. S. cerevisiae SKY197-pL101 polyadenylation reporter, beta-gal luminescence; efflux-impaired pdr1/pdr3 knockout yeast; score 100 = 6 SD above DMSO. activity score, % at 12 µM. actives 0.02% (n = 300,000). AID 1875;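 active = lowest replicate activity score at least 50, where 100 means six control SD above control mean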;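 note: yeast exposed to compound for 9 h at 30 °C; higher score means more reporter readthrough which indicates perturbed polyadenylation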
APOBEC3A inh = human APOBEC3A DNA deaminase inhibition; recombinant A3A, FAM/TAMRA ssDNA deamination fluorescence; inhibition, % at 20 µM; actives 0.41% (n = 330,000); AID 493011;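 active = at least 40% inhibition at 20 µM here, with at most 30% in a related deaminase screen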;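 note: plate controls were A3A with DMSO for no effect and wells lacking A3A enzyme for full effect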
Target sequence (P31941 whole entry, looked up): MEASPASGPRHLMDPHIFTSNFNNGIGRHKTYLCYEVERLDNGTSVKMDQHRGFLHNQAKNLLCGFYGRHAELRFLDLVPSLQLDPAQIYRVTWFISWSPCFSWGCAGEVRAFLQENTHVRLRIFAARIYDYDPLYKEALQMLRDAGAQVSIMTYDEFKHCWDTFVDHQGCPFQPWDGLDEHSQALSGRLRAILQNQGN
Starred values were filed as active, the others as inactive; · = no result shown.

SMILES | NALP1 inh | APOBEC3G inh | PolyA inh | APOBEC3A inh
CC1CCCN(CCCOc2ccc(Br)cc2Cl)C1 (stereo not given) | 26.5* | -5.7 | -83.5 | 1.6
O=C(/C(=C/c1ccccc1)n1cncn1)c1ccc(Cl)cc1Cl | 42.7* | 0.6 | -33.5 | 2.8
CCOC(=O)c1ccc2c(c1)[nH]c(=S)n2CC | -9.5 | -6.3 | -0.5 | -2.9
COc1ccc(OC)c(NC(=O)c2cccc3c2C(=O)N(C2CCCCC2)C3)c1 | 14.5 | -5.2 | 9.9 | 0.0
C/C(=N/NC(=O)C1CCCC1)c1ccc(NC(=O)C(F)(F)F)cc1 | 10.8 | 0.6 | 9.9 | 0.5
Cc1ccc(/C=C2/SC(=O)N(CC(=O)N3CCOCC3)C2=O)s1 | 9.3 | 1.1 | -8.1 | 3.8
CC(=O)c1ccc(OCCCC(=O)NC2CCCCC2C)cc1 (stereo not given) | 19.7 | -6.2 | 7.2 | -1.9
COc1ccccc1N1CCN(C(=O)CCNS(=O)(=O)c2ccc(Br)s2)CC1 | 4.1 | -3.2 | 91.0* | 0.3
COc1ccc(C(CCNC(C)c2ccccc2)c2ccc(F)cc2)cc1 (stereo not given) | 43.1* | 0.5 | -13.8 | 5.4
Clc1ccccc1CSc1ncn(-c2ccccc2)n1 | -72.1 | 1.9 | -45.7 | 3.5
CC(=O)c1c(O)c2ccccc2n(C(C)C)c1=O | 31.1* | -2.6 | -13.6 | -1.5
Cc1ccc(NC2CCCN(C(=O)C3CCCCC3)C2)cc1C (stereo not given) | -53.8 | -7.7 | 3.1 | -4.8
CCOC(=O)c1[nH]c2ccc(F)cc2c1NC(=O)C(C)N1CCc2cc(OC)c(OC)cc2C1 (stereo not given) | 31.0* | 4.7 | -6.7 | 30.9
CCC(=O)N1c2ccc(S(=O)(=O)N3CCOCC3)cc2CC1C (stereo not given) | 1.1 | 2.5 | 21.1 | -2.7
CC(NC(=O)c1ccco1)C(=O)N1CCc2ccccc2C1 (stereo not given) | 43.0* | 0.3 | 8.5 | 5.0
O=C1C=CC(=O)N1c1ccc(OC(F)F)cc1 | 111.8* | · | · | ·
CN(C)CCCN(C(=O)c1ccc2c(c1)CCCC2)c1nc2ccc(Cl)cc2s1 | 82.3* | -4.9 | -12.4 | 8.2
CC(NC(=O)c1ccc(Br)cc1Br)c1ccccc1 (stereo not given) | 9.7 | -4.2 | 62.4* | -2.0
CC1CCCCN1C(=O)CN1C(=O)CSc2ccc(S(=O)(=O)N3CCOCC3)cc21 (stereo not given) | 18.6 | -2.9 | 30.7 | -3.8
CC(C)c1ccc(/C=C2\CC/C(=C\C=N\N(C)C)C2=O)cc1 | 43.7* | -3.1 | 2.6 | -0.6
COc1ccccc1NC(=O)C(CC(C)C)NC(=O)C1CCCCC1 (stereo not given) | 40.7* | 0.3 | -19.1 | 0.2
Cc1cc(=O)oc2cc(OCC(=O)Nc3ccc(F)cc3F)ccc12 | · | -9.3 | · | -1.5
COc1ccc(C(CNC(=O)Cc2c(F)cccc2Cl)N2CCCCC2)cc1 (stereo not given) | 23.0* | -2.6 | -1.3 | 0.7
CCC(=O)c1c[nH]c(C(=O)N2CCN(c3ccccc3)CC2)c1 | 13.1 | -3.0 | 23.4 | 0.0
NC(N)=Nc1ccc(N=C(N)N)cc1 | 40.1* | · | 10.6 | ·
SMILES | NALP1 inh | APOBEC3G inh | PolyA inh | APOBEC3A inh
CC(C)Oc1ccc(C(=O)N(CN2CCCC2=O)c2ccc(F)cc2)cc1 | 40.7* | -2.2 | -5.4 | 0.0
CC(NC(=O)c1cc(Br)ccc1Cl)c1ccccc1 (stereo not given) | · | -2.2 | 1.9 | -3.5
Cc1cc(NC(=O)CSc2nc(=O)cc(N)n2-c2ccc(C)c(C)c2)no1 | 4.3 | -3.5 | 12.0 | -1.1
CCOC(=O)C1CCCCN1Cc1ccc(F)cc1 (stereo not given) | 43.4* | -2.5 | 3.6 | -5.2
Cc1cccc(N2CCN(C(=O)c3ccc4c(c3)NC(=O)C(CSCc3ccc(F)cc3)N4)CC2C)c1 (stereo not given) | 11.2 | 8.5 | -2.5 | -28.6
CN(CCC#N)C(=O)CC1(Cc2ccccc2)CCOC(C)(C)C1 (stereo not given) | -7.7 | -4.0 | 4.1 | 1.4
CC(=O)c1cccc(CN2CCC(n3nccc3NC(=O)CCOc3ccccc3)CC2)c1 | 31.3* | -6.7 | 6.4 | -3.1
COc1ccc(S(=O)(=O)Nc2cccc3c2O[C@H](CN(C)C(=O)Nc2c(C)noc2C)[C@@H](C)CN([C@H](C)CO)C3=O)cc1 | · | -7.7 | · | -2.9
COc1ccc(CCNC(=O)CCCCC(=O)NCCc2ccc(OC)cc2)cc1 | -16.4 | -1.4 | 15.7 | -6.9
Brc1cccc(-c2n[nH]c(-c3ccccc3)n2)c1 | 28.6* | 0.7 | -12.8 | 0.9
CC(C)C(=O)c1cn(CC(=O)O)c2ccccc12 | 26.1* | -4.8 | 13.3 | -0.6
COC(=O)c1[nH]c2c(c1C)C(=O)CCC2 | 33.4* | -6.1 | -8.1 | -1.3
CCCCn1c(N)c(-c2nc3ccccc3o2)c2c([N+](=O)[O-])nn(CC)c(=O)c21 | 8.0 | -6.7 | -20.3 | 2.4
CCOC(=O)C1CCCCN1Cc1cccc(F)c1 (stereo not given) | 49.0 | -5.2 | 16.1 | -3.0
COCCCNC(=O)Cc1ccc(S(=O)(=O)N2CCOCC2)s1 | · | -8.0 | · | -3.9
COc1ccc([N+](=O)[O-])cc1N(CC(=O)N1CCOCC1)S(C)(=O)=O | 42.4* | -1.0 | 7.2 | -0.7
Cc1ccccc1S(=O)(=O)Cc1ccc(C(=O)NC2CCCCC2C)o1 (stereo not given) | 12.1 | -7.4 | 2.0 | -5.4
COc1ccc(CNC(=O)COC(=O)CNC(=O)c2sc3ccccc3c2Cl)cc1OC | · | -4.4 | · | -0.1
Cc1cccc2nc3ccccc3cc12 | · | -2.8 | 0.0 | 1.5
C(=C\c1nc(N2CCCCCC2)c2ccccc2n1)/c1ccccc1 | 57.0* | -4.1 | -5.9 | -3.2
O=C(CN1CCN(CC(=O)Nc2ccccc2Cl)CC1)NCC1(N2CCCCC2)CCCCC1 | · | -7.6 | · | -0.2
COCCNC(=S)N(c1ccccc1)C(C)C | 39.9* | -9.2 | 4.2 | 2.2
CCOC(=O)CNC(=O)CNC(=O)Cn1ccc2ccccc2c1=O | 39.5* | -1.8 | 21.9 | 0.1
COc1ccccc1NS(=O)(=O)CC12CCC(CC1=O)C2(C)C (stereo not given) | 41.5* | -1.6 | -10.1 | 2.2
COc1ccc(CCCc2n[nH]c(=S)n2C)cc1C | 1.6 | 26.7 | -3.1 | -0.8
SMILES | NALP1 inh | APOBEC3G inh | PolyA inh | APOBEC3A inh
C=CCn1c(SCc2nc3sc(C(=O)O)c(C)c3c(=O)[nH]2)nnc1-c1ccccc1 | -0.2 | -3.0 | 8.6 | 2.1
CCC(=O)N1CCN(c2nc3ccc(Br)cc3s2)CC1 | 30.5* | 1.5 | -3.6 | 4.2
COc1ccc(C(CCNCc2ccc(F)cc2)c2ccc(F)cc2)cc1 (stereo not given) | 67.9* | 2.1 | -0.2 | 2.8
COc1ccc(C(=O)NC2CC2)cc1OC1CCN(Cc2ccc(Cl)cc2)CC1 | 9.3 | 7.8 | -13.3 | -4.2
O=C(c1c[nH]c2ccccc12)C(Cl)c1ccccc1 (stereo not given) | 45.2* | 0.6 | 7.6 | 4.0
Cc1cc(OCCCn2ccnc2)cc(C)c1Cl | 16.9 | -5.9 | -1.9 | -1.4
